# Results filed as inconclusive are left out. Calls of active or inactive are those of the source. Calls follow the shape of the full dose curve.
# Experiment: Confirmatory qHTS for inhibitors of SARS-S pseudo-typed particle cell entry
# Settings: SARS-S pseudotyped particle cell entry, reporter luminescence; series mostly up to 57.1 µM
row,Compound,Potency
1,CN1CCN(CCC=C2c3ccccc3Sc3ccc(S(=O)(=O)N(C)C)cc32)CC1,6070 nM (active)
2,CCc1c2c(nc3ccc(OC(=O)N4CCC(N5CCCCC5)CC4)cc13)-c1cc3c(c(=O)n1C2)COC(=O)[C@]3(O)CC,inactive
3,COc1cccc2c1C(=O)c1c(O)c3c(c(O)c1C2=O)C[C@@](O)(C(=O)CO)C[C@@H]3O[C@H]1C[C@H](N)[C@H](OC2CCCCO2)[C@H](C)O1 (some centres undefined),7640 nM (active)
4,C[n+]1c2cc(N)ccc2cc2ccc(N)cc21 (tested in a mixture with another compound),6810 nM (active)
5,O=c1c(C2CC(c3ccc(-c4ccc(Br)cc4)cc3)Cc3ccccc32)c(O)sc2ccccc12 (centres undefined),13600 nM (active)
6,c1ccc2c(c1)Sc1ccccc1N2CC1CN2CCC1CC2 (centres undefined),27100 nM (active)
7,O=c1ccc2ccccc2o1,inactive
8,CC(=O)[C@]1(O)Cc2c(O)c3c(c(O)c2[C@@H](O[C@H]2C[C@H](N)[C@H](O)[C@H](C)O2)C1)C(=O)c1ccccc1C3=O,6070 nM (active)
9,COc1cc(N)c(Cl)cc1C(=O)NC1CCN(CCCOc2ccc(F)cc2)CC1OC (centres undefined),inactive
10,C=C(C)[C@H]1Cc2c(ccc3c2O[C@@H]2COc4cc(OC)c(OC)cc4[C@@H]2C3=O)O1,34.1 nM (active)
11,Cc1ccc(NC(=O)c2ccc(CN3CCN(C)CC3)cc2)cc1Nc1nccc(-c2cccnc2)n1,30400 nM (active)
12,N/C(=N\N=C\c1ccc(Cl)cc1)N/N=C/c1ccc(Cl)cc1,inactive
13,N#CC(c1ccc(Cl)cc1)c1c(Cl)cc(-n2ncc(=O)[nH]c2=O)cc1Cl (centres undefined),19200 nM (active)
14,C[C@]12CC[C@H](O)C[C@H]1CCC1C2CC[C@]2(C)[C@@H](c3ccc(=O)oc3)C[C@H]3O[C@]132 (some centres undefined),5410 nM (active)
15,CCC(C)(C)C(=O)O[C@H]1C[C@@H](C)C=C2C=C[C@H](C)[C@H](CC[C@@H]3C[C@@H](O)CC(=O)O3)[C@H]21,607 nM (active)
16,Nc1ccn([C@@H]2O[C@H](CO)[C@@H](O)C2(F)F)c(=O)n1,192 nM (active)
17,CCCCCCOC(=O)NC(=N)c1ccc(NCc2nc3cc(C(=O)N(CCC(=O)OCC)c4ccccn4)ccc3n2C)cc1,inactive
18,CC(C)(C)C(=O)OCOP(=O)(COCCn1cnc2c(N)ncnc21)OCOC(=O)C(C)(C)C,38.3 nM (active)
19,CC(C)(C)NCC(O)COc1ccccc1C1CCCC1 (centres undefined),3410 nM (active)
20,COC(=O)C[C@](O)(CCCC(C)(C)O)C(=O)O[C@@H]1C(OC)=C[C@]23CCCN2CCc2cc4c(cc2[C@H]13)OCO4,1520 nM (active)
21,O=C(O)c1cc(O)c2c(c1)[C@H]([C@H]1c3cc(C(=O)O)cc(O)c3C(=O)c3c(O[C@@H]4O[C@H](CO)[C@@H](O)[C@H](O)[C@H]4O)cccc31)c1cccc(O[C@@H]3O[C@H](CO)[C@@H](O)[C@H](O)[C@H]3O)c1C2=O,inactive
22,CCCCCCCCCCCCCC[n+]1ccc(C)cc1,3830 nM (active)
23,CC(C)C[C@H](NC(=O)[C@H](CCc1ccccc1)NC(=O)CN1CCOCC1)C(=O)N[C@@H](Cc1ccccc1)C(=O)N[C@@H](CC(C)C)C(=O)[C@@]1(C)CO1,681 nM (active)
24,COc1cc([C@@H]2c3cc4c(cc3C(O[C@@H]3O[C@@H]5CO[C@@H](c6cccs6)OC5[C@H](O)[C@H]3O)C3COC(=O)[C@@H]32)OCO4)cc(OC)c1O (some centres undefined),1080 nM (active)
25,Cc1oncc1C(=O)Nc1ccc(C(F)(F)F)cc1,inactive
26,C/C=C(/C)C(=O)O[C@H]1C(C)=CC23C(=O)C(C=C(CO)[C@@H](O)[C@]12O)[C@H]1[C@@H](C[C@H]3C)C1(C)C (some centres undefined),12.1 nM (active)
27,Cc1nnc(C(=O)NC(C)(C)c2nc(C(=O)NCc3ccc(F)cc3)c(O)c(=O)n2C)o1,10.8 nM (active)
28,CC[C@@]1(O)C(=O)OCc2c1cc1n(c2=O)Cc2c-1nc1ccccc1c2/C=N/OC(C)(C)C,85.7 nM (active)
29,Cc1c(N)nc(C(CC(N)=O)NCC(N)C(N)=O)nc1C(=O)NC(C(=O)NC(C)C(O)C(C)C(=O)NC(C(=O)NCCc1nc(-c2nc(C(=O)NCCCN[C@@H](C)c3ccccc3)cs2)cs1)C(C)O)C(O[C@@H]1O[C@@H](CO)[C@@H](O)[C@H](O)[C@@H]1O[C@H]1O[C@H](CO)[C@@H](O)[C@H](OC(N)=O)[C@@H]1O)c1cnc[nH]1 (some centres undefined),857 nM (active)
